{
  "source": "PubChem BioAssay AID492967",
  "about": "(ICCB-Longwood Screening Facility, Harvard Medical School, 2010)",
  "note": "Values joined by “and” are separate entries in the source; they are usually repeats but may differ in a detail not shown here. Equal entries are not always repeated. In all, about 140,000 compounds went through this assay and about 320 (0.23%) were called active. No stated cut-off is given here; in the data, active means z-score mostly below about -2.9 (no sharp cut-off); inactive means mostly above about -1.9. The entries come from a sample that favours actives as a whole.",
  "data": [
    {"test_system": "CapD gamma-glutamyltranspeptidase (Bacillus anthracis Ames Ancestor)", "experiment": "inhibition of CapD gamma-glutamyltranspeptidase – biochemical, fluorescence intensity, primary screen (AID 492967)", "details": "purified CapD enzyme, fluorescence intensity read-out; hits give low values", "values": [
      {"smiles": "COc1ccc2nc3oc(C(=O)NC4CC4)cc3cc2c1", "z-score": "3.45 (inactive)"},
      {"smiles": "COc1ccc(OC)c(-n2c(=S)[nH]c3cc(C(=O)Nc4ccc(OC)c(OC)c4)ccc3c2=O)c1", "z-score": "-1.08 (inactive)"},
      {"smiles": "CC(C)(C)OC(=O)/N=C(\\N)N(CCCC(NC(=O)OC(C)(C)C)C(=O)NCc1cccs1)C(=O)OC(C)(C)C", "note": "(configuration not stated)", "z-score": "-0.295 (inactive)"},
      {"smiles": "CSc1ccc(-c2ncnn2-c2ccc(Cl)cc2)cc1", "z-score": "-0.715 (inactive)"},
      {"smiles": "CCC(C(=O)Nc1cccc(OC)c1)N1C(=O)CCn2nccc21", "note": "(configuration not stated)", "z-score": "0.745 (inactive)"},
      {"smiles": "COc1ccc(CSc2nc(N)nc(-c3cccs3)c2C#N)cc1", "z-score": "3.26 (inactive)"},
      {"smiles": "Cc1c(Cl)cccc1N=C1NC(=O)/C(=C/c2ccco2)S1", "z-score": "-1 (inactive)"},
      {"smiles": "Cn1cc(CC(=O)Nc2ccccc2)c2ccccc21", "z-score": "-0.8 (inactive)"},
      {"smiles": "ClCCOc1nc(N2CCOCC2)nc(N2CCOCC2)n1", "z-score": "-0.68 (inactive)"},
      {"smiles": "O=C(NCCO)c1ccc(/C=N/O)nc1", "z-score": "0.075 (inactive)"},
      {"smiles": "O=C(COc1ccccc1)NCCc1nc2ccccc2n1Cc1ccccc1", "z-score": "-8.12 (active)"},
      {"smiles": "CC12CCC(C(=O)O)(CC1=O)C2(C)C", "note": "(configuration not stated)", "z-score": "-0.19 (inactive)"},
      {"smiles": "CCN1C(=O)/C(=C2/Sc3ccccc3N2CCCS(=O)(=O)O)SC1=S", "z-score": "-3.94 (active)"},
      {"smiles": "C=C1Cn2c(nnc2-c2ccc(Br)cc2)S1", "z-score": "0.32 (inactive)"},
      {"smiles": "CCOc1ccc(C(=O)/C(C)=N/O)cc1", "z-score": "-1.18 (inactive)"},
      {"smiles": "Cc1ccc(S(=O)(=O)c2cnc(SCC(=O)N3CCCc4ccccc43)[nH]c2=O)cc1", "z-score": "-0.55 (inactive)"},
      {"smiles": "COc1ccc(C2CC(=O)C3=C(C2)Nc2ccc4ccccc4c2C3c2ccc3c(c2)OCO3)cc1", "note": "(configuration not stated)", "z-score": "1.5 (inactive)"},
      {"smiles": "COc1ccc2oc(=O)c(C(=O)NC(C)(C)C)cc2c1", "z-score": "13.9 (inactive)"},
      {"smiles": "COc1ccc(CN2C(=O)CC(C(=O)Nc3ccc(F)cc3)SC2=Nc2ccccc2)cc1", "note": "(configuration not stated)", "z-score": "-0.02 (inactive)"},
      {"smiles": "O=C(NC(=O)N1CCOCC1)c1ccc(S(=O)(=O)N2CCOCC2)cc1", "z-score": "0.605 (inactive)"},
      {"smiles": "CC(C)C(=O)Nc1c2c(nn1-c1ccccc1)CSC2", "z-score": "0.225 (inactive)"},
      {"smiles": "O=C1c2ccccc2C(=O)N1CC1c2ccccc2CCN1S(=O)(=O)c1cccc2nsnc12", "note": "(configuration not stated)", "z-score": "-0.52 (inactive)"},
      {"smiles": "O=C(c1ccccc1)C(O)c1c[nH]c2ccccc12", "note": "(configuration not stated)", "z-score": "0.51 (inactive)"},
      {"smiles": "Cc1cccc(-n2nc3c(c2NC(=O)/C=C\\c2ccco2)CSC3)c1C", "z-score": "-4.94 (active)"},
      {"smiles": "COc1cc(NC(=O)c2cc(N(C)C)nc(N(C)C)n2)cc(OC)c1", "z-score": "4.64 (inactive)"},
      {"smiles": "Cc1c(NS(=O)(=O)c2ccc3c(c2)C(=O)c2ccccc2C3=O)c(=O)n(-c2ccccc2)n1C", "z-score": "-0.465 (inactive)"},
      {"smiles": "CC(NC(=O)Cn1nc(-c2ccc(Cl)cc2)c2ccccc2c1=O)c1ccccc1", "note": "(configuration not stated)", "z-score": "-0.405 (inactive)"},
      {"smiles": "Clc1ccc(C2N=C(c3cnccn3)NN2)cc1", "note": "(configuration not stated)", "z-score": "-0.935 (inactive)"},
      {"smiles": "Cc1ccc(C(=O)N/C(=C\\c2ccccc2)C(=O)Nc2c(C)n(C)n(-c3ccccc3)c2=O)cc1", "z-score": "-0.355 (inactive)"},
      {"smiles": "Cc1cccc(NC(=O)N(C)C)c1", "z-score": "0.275 (inactive)"},
      {"smiles": "N#C/C(=C\\C=C\\c1ccccc1)c1nc2ccccc2[nH]1", "z-score": "2.54 (inactive)"},
      {"smiles": "O=C(CSc1ccc(Cl)cc1)N1CCC(C(F)(F)F)CC1", "z-score": "0.56 (inactive)"},
      {"smiles": "O=C1C2C3c4ccccc4C(c4ccccc43)C2C(=O)N1c1ccccc1Cl", "note": "(configuration not stated)", "z-score": "0.425 (inactive)"},
      {"smiles": "FC(F)(F)c1cccc(N2CCN(C(=S)Nc3ccccc3)CC2)c1", "z-score": "-0.215 (inactive)"},
      {"smiles": "COc1ccc(C(=O)OC2CC(C)=CCC3(C)CCC(O)(C(C)C)C23)cc1O", "note": "(configuration not stated)", "z-score": "-0.385 (inactive)"},
      {"smiles": "N#CCC1NCCc2ccccc21", "note": "(configuration not stated)", "z-score": "-2.33 (inactive)"},
      {"smiles": "C=CCNC(=S)Nc1ccn(Cc2ccccc2C)n1", "z-score": "-0.535 (inactive)"},
      {"smiles": "O=C1/C(=C/c2ccc(Br)cc2)C=C(c2ccccc2)N1c1ccccc1Br", "z-score": "-0.72 (inactive)"},
      {"smiles": "CC12CCC(C(=O)Nc3ncc(Cl)cc3Cl)(CC1=O)C2(C)C", "note": "(configuration not stated)", "z-score": "-1.89 (active)"},
      {"smiles": "CC(=O)N1CCCN(S(=O)(=O)c2cccc3nonc23)CC1", "z-score": "-0.285 (inactive)"},
      {"smiles": "CN(Cc1ccccc1)C(=O)Cn1ncc2c3ccccc3n(Cc3ccccc3F)c2c1=O", "z-score": "0.685 (inactive)"},
      {"smiles": "O=c1oc2ccccc2cc1-c1nc(-c2ccc(Cl)cc2)cs1", "z-score": "0.955 (inactive)"},
      {"smiles": "O=C(COC(=O)Cc1ccsc1)Nc1ccccc1C(F)(F)F", "z-score": "-1.17 (inactive)"},
      {"smiles": "O=c1cc(CO)oc(C(Nc2cccc(C(F)(F)F)c2)c2ccccn2)c1O", "note": "(configuration not stated)", "z-score": "-6.66 (active)"},
      {"smiles": "COc1ccc(C(Nc2ncnc3c2ncn3C2CC=C(CO)CC2)(c2ccccc2)c2ccccc2)cc1", "note": "(configuration not stated)", "z-score": "-0.275 (inactive)"},
      {"smiles": "COc1ccccc1C1CCN(C(=O)c2ccccc2C(F)(F)F)CC1", "z-score": "0.315 (inactive)"},
      {"smiles": "C/C(=N\\NC(=O)C1CCCCC1)c1cccs1", "z-score": "-0.47 (inactive)"},
      {"smiles": "CCOC(=O)c1ccc(NC(=O)N2CCC(CN3CCCCCC3)CC2)cc1", "z-score": "-1.43 (inactive)"},
      {"smiles": "COC(=O)c1sc(-c2cccs2)cc1NS(=O)(=O)c1ccccc1", "z-score": "41.9 (inactive)"},
      {"smiles": "CCN1C(=O)/C(=C2/Sc3ccccc3N2C2CCCCC2)SC1=S", "z-score": "-0.02 (inactive)"},
      {"smiles": "COc1cccc(C(=O)c2cc3ccc(O)cc3oc2=O)c1", "z-score": "-6.04 (active)"},
      {"smiles": "CCN(CC)C(=O)Cn1ncc2c3ccccc3n(Cc3ccccc3)c2c1=O", "z-score": "2.73 (inactive)"},
      {"smiles": "CC1(C)OCC([C@H]2O[C@@H]3OC(C)(C)OC3C2OC(=O)Nc2ccc(Cc3ccc(NC(=O)OC4C5OC(C)(C)O[C@H]5O[C@@H]4C4COC(C)(C)O4)cc3)cc2)O1", "note": "(some centres not stated)", "z-score": "-0.275 (inactive)"},
      {"smiles": "O=C(O)c1cc2cccnc2nc1C(F)(F)F", "z-score": "-0.285 (inactive)"},
      {"smiles": "COC(=O)c1c(NC(=O)Cn2nc([N+](=O)[O-])c(Br)c2C)sc2c1CCC(C)C2", "note": "(configuration not stated)", "z-score": "-0.48 (inactive)"},
      {"smiles": "CCNC(=O)C(=O)Nc1cccc(C(F)(F)F)c1", "z-score": "0.01 (inactive)"},
      {"smiles": "CN(C)/C=C/C(=O)C(Cc1ccc(Cl)cc1)Cc1ccc(Cl)cc1", "z-score": "-0.33 (inactive)"},
      {"smiles": "O=c1c(-c2cc3ccccc3o2)[n+]([O-])c2ccccc2n1O", "z-score": "2.82 (inactive)"},
      {"smiles": "Cc1cc2c(cc1C)CSC(c1cc(Cl)cc(Cl)c1O)SC2", "z-score": "-0.005 (inactive) and -0.385 (inactive)"},
      {"smiles": "COc1ccc(C(=O)N2CCN(C(=O)OCc3ccc(SC(F)(F)F)cc3)CC2)cc1F", "z-score": "0.325 (inactive)"},
      {"smiles": "Cc1cc(C)nc(N2CCN(C(=O)C(C)(C)C)CC2)n1", "z-score": "-0.02 (inactive)"},
      {"smiles": "Nc1c(C(=O)O)noc1C(=O)c1ccccc1", "z-score": "2.44 (inactive)"}
    ]}
  ]
}
